Compound activity: PubChem BioAssay, Broad Institute
CFTR F508del cor = F508del CFTR correction, initial screen, CFBE line, single point. CFBE cells, YFP halide quenching; stimulated with forskolin plus potentiator P3; % fluorescence drop versus neutral controls. activity (quench increase), % at 7.58 µM. hit rate 0.36% among 350,000. AID 720511, 2013;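 active means mean added fluorescence quench of at least 8% versus neutral control, with both replicates also reaching 8%; inconclusive means only one of the mean or replicate conditions met; inactive means mean below 8% and not both replicates reaching 8%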;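 further: cells transiently co-express mutant CFTR-F508del with the halide-sensitive YFP; corrector assay measuring rescue of mutant channel to the surface after 24 h compound exposure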
MITF act = activators of MITF-driven TRPM1 promoter reporter, primary screen, cell-based, SK-MEL-5, luciferase, single point; AID 588334, 2011; SK-MEL-5 TRPM1-promoter luciferase, 24 h; % of positive control, neutral wells = 0; activation, % at 12.5 µM; hit rate 0.75% among 300,000;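 active means mean activation of at least 80% with every replicate also reaching 80%; inconclusive means mean reaches 80% but some replicate falls short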;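 further: 0% = neutral control wells and 100% = parthenolide positive control wells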
Env fusion inh = inhibitors of HIV-1 Env-driven cell-cell fusion, primary screen, HeLa-JRFL effector, CEM21 target cells, luciferase | inhibition, % at 12.3 µM | hit rate 1.1% among 360,000 | AID 651610, 2012;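 active means mean replicate inhibition score of at least 50 and every replicate individually at or above 50; inconclusive means only one of the two criteria met; inactive means mean below 50 and not all replicates reaching 50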;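 further: 0% = plate neutral controls and 100% = maraviroc near 300 nM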
GSIS activator = GLuc luminescence reporter in INS-1E cells, primary screen for activators of glucose-dependent secretion of insulin; hit rate 0.61% among 370,000; INS-1E GLuc reporter insulin secretion, 2-3 h; activation, % at 16.6 µM; AID 743287, 2014;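 active means lowest replicate activation of at least 40%, so every replicate reaches that level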;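 further: 0% = median of neutral control wells and 100% = median of IBMX positive control wells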
Wnt bcat act = Wnt/beta-catenin pathway activators, primary screen, cell-based, plate reader, single point. hit rate 1.2% among 300,000. activation, % at 9.35 µM. AID 743398, 2014. Wnt/beta-catenin reporter cell assay, activator; in the data active means activation above about 30%, passing the limit was not always enough; inconclusive means no clear call, values can overlap the other calls;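 further: 0% = neutral control wells and 100% = positive control wells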
An asterisk follows results filed as active; ? = inconclusive; . = no result given; [ ] = another dose, or the depositor's remark. A selection: hits, their analogues and other compounds. The true share with any hit is near 2.7%.

SMILES	CFTR F508del cor	MITF act	Env fusion inh	GSIS activator	Wnt bcat act
CC(=O)OCCn1c(C)[n+](CCOC(C)=O)c2cc(Cl)c(Cl)cc21	0	-8	17	15	-1
CC1=C(/C=C/C(C)=C/C=C/C(C)=C/C(=O)Nc2ccc(O)cc2)C(C)(C)CCC1	0	6	23	153*	-3
CCCCCCCN(c1ccccc1)[C@@H]1C[C@H]2CCCC(=O)N3CC[C@@H](C1)[C@@H]23	2	-15	74*	14	-21
COc1ccc(C(CC(=O)c2ccc(O)cc2)S(=O)(=O)c2ccc(C)cc2)cc1 (stereo not drawn)	-2	86*	.	-9	20
Cc1cc(C)n2nc(-c3ccc(Cl)cc3)cc2n1	4	24	-78	-1	34*
C[C@@H]1CN([C@H](C)CO)C(=O)c2cccc(NC(=O)c3nc4ccccc4s3)c2O[C@H]1CN(C)C(=O)NC1CCCCC1	1	.	.	-23	.
O=C(O)COC(=O)Cc1ccccc1Nc1c(Cl)cccc1Cl	16*	-1	-7	.	0
COc1ccc(C(CC(=O)Nc2cc([N+](=O)[O-])ccc2OC)c2ccccc2)cc1 (stereo not drawn)	.	-8	79*	-1	-3
CCOC(=O)c1cc2c(=Cc3ccc(N(C)C)cc3)c3ccccc3n2[n+]1C	9.9*	-85	48	-20	-1
Nc1nc2c(ccc3ccccc32)s1	-1	.	-25	.	-1
CS(=O)(=O)N1CCN(c2ccccc2NC(=O)c2ccco2)CC1	4	6	.	42*	2
Cc1cccc(NC(=O)c2ccc3c(c2)OCCO3)c1C	0	113*	-11	24	6
NC(=O)[C@@H]1[C@H]2C(=O)O[C@H](c3ccccc3)[C@H](c3ccccc3)N2[C@H](c2ccc(O)cc2)[C@@]12C(=O)Nc1ccccc12	0	.	-6[16.7 µM]	.	.
O=C(Nc1cc(F)ccc1F)N[C@@H]1CC[C@@H](CCn2cc(C3CCCC3)nn2)O[C@H]1CO	2	.	.	-6	.
CC(=O)Nc1cccc(C)c1	1	2	.	9	3
CCn1ncc(C2=NOC(C(=O)Nc3ccc(C)cc3)C2)c1C (stereo not drawn)	.	-21	42*	.	-4
c1cc(SC2CCCCC2)cc(-c2nc3cnccn3c2NC2CCCCC2)c1	0	-10	59*	27	-5
O=C(NN=C1CCCCC1)c1cc(-c2ccccc2)n[nH]1	.	0	-18	34	.
CC(C)C(=O)N(c1ccc2oc(=O)sc2c1)S(=O)(=O)c1ccccc1	6	-12	.	-3	-2
O=C(Nc1ccccc1)Nc1nnc(-c2cccs2)s1	.	73	-25	69*	29
CN(C)C(=O)C[C@@H]1CC[C@H](NC(=O)Nc2cccc(F)c2)[C@@H](CO)O1	0	.	-4[16.7 µM]	4	.
CC(=O)c1ccc(N=Nc2ccc(N)cc2)cc1	0	15	-64	-15	34*
Cc1cccc(OCC(=O)Nc2nccs2)c1C	-8	37	-87	-5	37*
COc1ccc(C(=O)COc2ccccc2C(N)=O)cc1	-1	34	-17	-8	5
CCC(=O)OCC(=O)Nc1ccc(OC)cc1[N+](=O)[O-]	2	2	-42	4	0
SMILES	CFTR F508del cor	MITF act	Env fusion inh	GSIS activator	Wnt bcat act
Cc1ccccc1-c1nnc(-c2ccc(Br)cc2)o1	.	.	-279	.	44*
COc1ccc(C(=O)Cn2c(=N)n(C)c3ccccc32)cc1	2	.	-43	.	1
O=C(C[C@@H]1C[C@@H]2c3cc(NC(=O)NC4CCCC4)ccc3O[C@@H]2[C@H](CO)O1)NCc1ccc(Cl)cc1	.	.	.	-1	.
COc1ccc(CCNC(=O)c2ccccc2NS(=O)(=O)c2cc(C(=O)O)ccc2OC)cc1	-3	-1	-6	-14	4
Cc1ccc(C)c(-c2cc(C(=O)Nc3sc(C)c(C)c3C(N)=O)c3ccccc3n2)c1	.	-13	89*	7	.
COc1cccc(CNC(=O)C[C@@H]2CC[C@@H](NC(=O)C3CC3)[C@@H](CO)O2)c1	1	.	-3[16.7 µM]	6	.
Cc1cccc(OCCCC(=O)Nc2ccc(S(N)(=O)=O)cc2)c1	-1	-1	14	-5	36*
C[C@@H]1CNC(=O)c2c(C(=O)NC3CCN(C(=O)OC(C)(C)C)CC3)ncn21	-3	.	-4	-1	-1
O=C(Nc1ccccc1Cl)c1ccc2c(=O)n3c(nc2c1)CCC3	-2	71	-98	12	51*
C[C@H]1CN([C@@H](C)CO)C(=O)c2cc(-c3ccncc3)cnc2O[C@@H]1CN(C)Cc1ccc(F)cc1	0	.	-17[16.7 µM]	6	.
Cc1noc(C)c1NC(=O)Nc1cccc2c1O[C@@H](CN(C)S(=O)(=O)c1cn(C)cn1)[C@@H](C)CN([C@@H](C)CO)C2=O	2	.	.	12	.
CC(C)CC#Cc1ccc2c(c1)O[C@@H](CN(C)C(=O)c1cnccn1)[C@@H](C)CN([C@@H](C)CO)S2(=O)=O	0	.	.	-13	.
COc1ccc(CN(C)C[C@H]2Oc3c(NC(=O)C4CC4)cccc3C(=O)N([C@@H](C)CO)C[C@@H]2C)cc1	1	.	.	-9	.
Clc1ccccc1-c1nc(-c2ccc(Br)o2)no1	2	.	-92	11	24
O=C1c2ccccc2S(=O)(=O)N1CC1CC(c2ccccc2Cl)=NO1 (stereo not drawn)	.	94*	-58	-17	93*
COc1cccc(C#Cc2ccc([C@H]3[C@@H](CO)N4C(=O)CN(C(C)=O)C[C@@H]34)cc2)c1	3	.	.	17	.
CC(=O)c1sc(N/N=C/c2cccc(O)c2)nc1C	1	93*	-56	8	17
c1ccc(CSc2nnc(-c3cccs3)o2)cc1	.	134*	.	12	.
CNc1nc(OCC#N)nc(N2CCCCC2)n1	0	6	1	44*	0
CO[C@H](C(=O)N(C)C[C@H]1OCc2ccccc2-c2c(n(C)c3ccccc23)C(=O)N([C@H](C)CO)C[C@@H]1C)c1ccccc1	-3	.	1[16.7 µM]	-5	.
Cc1ccc(NC(=O)COc2ccc3c(c2)OCO3)c(Cl)c1	-1	98*	-87	-12	41*
Cc1ccc(S(=O)(=O)N(C)c2ccc(C(=O)N(C)Cc3nc4ccccc4c(=O)[nH]3)cc2)cc1	0	-6	58*	-16	-1
O=C(O)C(=Cc1ccccc1)Cc1ccccc1	-3	-3	-2	41*	-1
Cc1ccc(/C=C2\SC(=S)N(CCCC(=O)NNC(=O)c3ccccc3O)C2=O)cc1	0	-92	96*	5	-6
O=[N+]([O-])c1ccc(Nc2nccc(Cl)n2)cc1	1	.	5	9	55*
CC(C)NC(=O)Nc1ccc2c(c1)C(=O)N(C)C[C@@H](C)[C@H](CN(C)C(=O)NC(C)C)O2	.	.	.	-6	.
Fc1ccc(-n2nnnc2-c2cnc(-c3cccs3)nc2C(F)(F)F)cc1	.	.	77*	.	.
C[C@@H]1CCCCO[C@H](CN(C)S(=O)(=O)c2ccc(F)cc2)[C@@H](C)CN([C@@H](C)CO)C(=O)c2cc(NC(=O)c3ccccc3)ccc2O1	-6	.	-24[16.7 µM]	-14	.
